This is part of a sample that, as a whole, favours compounds with a hit. Of some 83,000 tested, about 20% had one in any assay.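 Testing used 96-well plates and a 48-hour single-concentration exposure. Example: -40 means 40% of the starting cells died.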 A number with no mark means an inactive call. Activity calls are given as the source filed them. How the source made its calls: active means growth percent below 10; inactive means the rest.
Columns and labels:
Assay in all cases: NCI-60 one-dose screen, 48 h (100 = growth as untreated, 0 = no growth, -100 = all killed)
Details in all cases: 10 µM unless noted
DU-145 prostate = tested on: DU-145 prostate
K-562 leukemia = tested on: K-562 leukemia
MALME-3M melanoma = tested on: MALME-3M melanoma
MDA-MB-231 breast = tested on: MDA-MB-231 breast
SF-268 CNS = tested on: SF-268 CNS
SF-295 CNS = tested on: SF-295 CNS
SF-539 CNS = tested on: SF-539 CNS
M14 melanoma = tested on: M14 melanoma
RXF 393 renal = tested on: RXF 393 renal

SMILES | growth (DU-145 prostate) | growth (K-562 leukemia) | growth (MALME-3M melanoma) | growth (MDA-MB-231 breast) | growth (SF-268 CNS) | growth (SF-295 CNS) | growth (SF-539 CNS) | growth (M14 melanoma) | growth (RXF 393 renal)
CC(C)(C)C(=O)OCOP(=O)(OCOC(=O)C(C)(C)C)C1CCCN(OC(=O)c2ccccc2)C1=O (centres undefined) | 36.9% | 9.43% (active) | 29.4% | 12.7% | 36% | 57.3% | 53% | 47.2% | –
ClCc1ccc(-c2ccc(Cn3cnc4nc(Cl)nc(Cl)c43)cc2)cc1 | -50% (active) | -14.4% (active) | -32.8% (active) | -21.4% (active) | 1.27% (active) | -62.5% (active) | -45% (active) | 13.1% | –
C=CCCCC(=O)CCC(=O)OCC1O[C@@H](O[C@@H]2C(O)[C@@H](OC(C)=O)C(C)O[C@H]2O[C@H](CC=C)CCCCC)C(O)[C@@H](OC(=O)/C(C)=C/C)[C@@H]1OC(=O)/C=C/c1ccccc1 (some centres undefined) | 33.3% | 34.3% | 17.7% | 4.48% (active) | 29.2% | -11.9% (active) | 14.3% | -10.3% (active) | –
Nc1c(C(=O)c2ccccc2)sc2nc(-c3cccs3)ccc12 | 20.6% | 14.1% | 72.5% | 37.9% | 45.7% | 5.01% (active) | 1.09% (active) | 30.2% | –
Cc1nn(-c2nc3ccccc3[nH]2)c2c1C(c1ccc(OCc3ccc(F)cc3)cc1)CC(=O)N2 (centres undefined) | 96% | 87.6% | 81.3% | 42.8% | 46.7% | 19% | 56.7% | 58.5% | –
CCCCCCCC(=O)SCC/C=C/[C@@H]1CC(=O)NCc2cccc(n2)C2=N[C@@](C)(CS2)C(=O)N[C@@H](C(C)C)C(=O)O1 | 12.3% | 11.1% | 22.7% | 10.2% | 11.1% | -62.4% (active) | 20% | 5.95% (active) | –
CC(=O)OC1Oc2ccccc2-c2oc(=O)c(-c3cc4ccc(N(C)C)cc4oc3=O)cc21 (centres undefined) | 19.1% | 1.45% (active) | 4.74% (active) | 59.5% | 73.1% | 6.73% (active) | 69.4% | 47.2% | –
CCN1/C(=C/C=C/c2n(-c3ccccc3)c3ccc(-c4nc5ccccc5s4)cc3[n+]2CC)N(c2ccccc2)c2ccc(-c3nc4ccccc4s3)cc21 | -47.9% (active) | 10.2% | -44.5% (active) | 16.9% | 9.74% (active) | -30.4% (active) | -13.7% (active) | -11.2% (active) | –
C=C1C(=O)O[C@H]2[C@H]1CC/C(CNC(=O)c1cc3cc(OC)ccc3[nH]1)=C\CC[C@@]1(C)O[C@@H]21 | -92% (active) | -3.44% (active) | -61.6% (active) | -55.5% (active) | -39.3% (active) | 37.6% | -60.6% (active) | -42.4% (active) | –
COc1ccc2nc3cc(Cl)ccc3c(Nc3ccc(N(C)C)cc3)c2c1 | 91% | 80.2% | 106% | 89.8% | 94.5% | 86.8% | 95.1% | 98.2% | –
C[N+](C)(CCOC(c1ccccc1)c1ccccc1)CC(=O)OCc1ccccc1 | 105% | 126% | 99.7% | 113% | 106% | 103% | 105% | 91.3% | –
COc1ccc2c(CCCC(c3ccccc3)c3ccccc3)c3[n+](cc2c1OC)CCc1cc2c(cc1-3)OCO2 | -13.4% (active) | -15.4% (active) | -66.7% (active) | -63.4% (active) | -58% (active) | -32.2% (active) | -38.1% (active) | -67.5% (active) | –
COc1cnc2c(c1)C(=O)c1c-2n(CCCn2ccnc2)c(=O)c2cc(Cl)ccc12 | 2.01% (active) | 5.92% (active) | – | 55.2% | 21.9% | 0.124% (active) | -11.6% (active) | – | -33.6% (active)
COc1ccc(-c2nc(N)ncc2Oc2ccccc2OC)c(O)c1 | 34.9% | 12.2% | 48% | 51.9% | 46.3% | -0.599% (active) | 8.99% (active) | 12.5% | –
Fc1ccc(NCc2cn(-c3ccccc3)nc2-c2ccc(OCc3ccccc3)cc2)cc1Cl | 107% | 89.8% | – | 72.7% | 92.2% | 87% | 93.3% | 88.1% | 112%
CCN(CC)C(=O)C[N+](C)(C)CCOC(c1ccccc1)c1ccccc1 | 103% | 109% | 98.5% | 117% | 103% | 99.5% | 102% | 100% | –
COc1cc(NCCN(CC(C)C)CC(C)C)c2ncc(C)cc2c1 | 71.4% | 34.2% | 66.7% | 50.3% | 71.1% | 64.6% | 97.7% | 61% | –
O=C1CC(c2cccc(F)c2)c2c(n[nH]c2-c2ccc(Cl)cc2)N1 (centres undefined) | 102% | 96.4% | 99.4% | 80.4% | 94.1% | 91.8% | 91.3% | 100% | –
N#Cc1c(-c2ccc(C(F)(F)F)cc2)cc(NCC2CCS(=O)(=O)CC2)n2c1nc1ccccc12 | 106% | 90% | – | 56.2% | 82.4% | 88.2% | 82% | 99.2% | 72.6%
CCc1nc2ccc(Cc3ccc(C(=O)NO)cc3)cc2c(=O)n1CCc1ccccc1 | 2.78% (active) | 1.5% (active) | – | -24% (active) | -48.5% (active) | -79.1% (active) | -43.1% (active) | -63.8% (active) | -66.6% (active)
O=C1CSC(c2c(F)cccc2Cl)N1NC(=O)C(O)(c1ccccc1)c1ccccc1 (centres undefined) | 108% | 80.3% | 82.1% | 93% | 112% | 94.3% | 100% | 94.5% | –
NS(=O)(=O)c1ccc(CCN2C(=O)/C(=C\c3ccc(Cl)cc3)C=C2c2ccc3ccccc3c2)cc1 | 108% | 96.4% | 98.8% | 90.5% | 103% | 99.1% | 101% | 95% | –
COc1cnc2c(c1)C(=O)c1c-2n(CCCN2CCC(O)CC2)c(=O)c2cc(Cl)ccc12 | 22.8% | -38.7% (active) | – | -28.4% (active) | 34.7% | 17.8% | 14.7% | 30.9% | 28.2%
CCCc1cc2cc(-n3nc(C)c4c3CC(C)(C)CC4=O)cc(NC3CCC(O)CC3)c2c(=O)[nH]1 (centres undefined) | 38.8% | 10% | 29.9% | -0.14% (active) | 50.2% | -35.6% (active) | 37.8% | 23.6% | –
O=c1nc2c(-c3nc4ccccc4s3)n[nH]n2c2sc3c(c12)CCCC3 | 104% | 92.3% | 104% | 93.7% | 97.6% | 89.8% | 105% | 98.8% | –
CCOC(=O)C1=C(C)N=C2Sc3cccc(OC)c3N2[C@H]1c1ccccn1 | 105% | 101% | 91.2% | 90.6% | 94.2% | 101% | 103% | 103% | –
COc1cc2c3c(c1)nc(C)n3CCC2 | 109% | 98.8% | 110% | 107% | 107% | 95.8% | 97.9% | 100% | –
NC(=O)N1N=C(c2ccc(Cl)cc2)CC1c1cn(-c2ccccc2)nc1-c1ccc(Cl)cc1 (centres undefined) | 77.7% | 78.8% | – | 43.4% | 55.4% | 40.3% | 37.8% | 79.8% | -11.2% (active)
CC(N)C(Cc1ccc(Cl)cc1)c1ccc(Cl)cc1 (centres undefined) | 61% | 0.46% (active) | 80.3% | 35.5% | 62.6% | 84.9% | 80.8% | 47.6% | –
CC1(O)CCC2CC3OC3(C)CCC3OC3(C)C(O)CC1C2(C)C (centres undefined) | 105% | 119% | 113% | 122% | 113% | 52% | 116% | 114% | –

Source: PubChem BioAssay (NCI)
